Screens (PubChem)
An excerpt weighted towards active compounds, which were near 2.6% of everything screened.
TWEAK-Fn14 inh: inhibitors of TWEAK-Fn14 interaction signaling | AID 1159606 | inhibition, % at 10 µM | 360,000 compounds, 2% hits | TWEAK-stimulated Fn14 reporter cells, luciferase luminescence, 8 h; in the data active = inhibition above about 50%
EWS-Fli block: blocks EWS/Fli oncoprotein-driven transcription; A673 NR0B1-luciferase reporter, viability-normalised; inhibition, % at 12.6 µM; 350,000 compounds, 0.67% hits;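 active = mean inhibition of at least 50% after viability correction, with every replicate also passing that limit; inconclusive = mean reaches 50% but only one of two replicates passes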;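 also: firefly luciferase signal divided by Alamar Blue viability fluorescence both relative to DMSO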
KKLEB cytotox: counter-screen for CF NF-kB inhibitors: cytotoxicity. 360,000 compounds, 0.36% hits. KKLEB CF airway cells viability, ATPlite luminescence, overnight; stronger effect = lower value; cells stimulated with P. aeruginosa culture filtrate. AID 602141. activity change (cytotoxicity), % at 5 µM;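 active = corrected activity change at or below -50% at 5 µM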
CF NFkB block: blocks PAF-induced NF-kB reporter in cystic fibrosis cells | KKLEB NF-kB-GFP reporter, GFP fluorescence overnight | inhibition, % at 5 µM | 360,000 compounds, 0.86% hits;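 active = at least 50% inhibition at 5 µM, scaled per plate between neutral and stimulator controls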;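 also: PAF is a Pseudomonas aeruginosa culture filtrate used as stimulus; plate controls were PAF-stimulated DMSO wells for no effect and unstimulated DMSO wells for full effect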
TROY NFkB inh: TROY signaling inhibition. Q293 LMP1-TROYcd NF-kB luciferase reporter, 4 h. inhibition, % at 10 µM. 360,000 compounds, 0.98% hits. AID 1347056;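 active = compounds whose plate-normalised and pattern-corrected inhibition of the luciferase reporter signal at the single screening dose is 50% or more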
LGR2 antag: blocks bursicon-induced cAMP signaling via Drosophila LGR2; HEK293 LGR2, CRE-luciferase, bursicon-stimulated, 4 h; inhibition, % at 9.99 µM; 380,000 compounds, 0.35% hits;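 active = drop in luminescence signal, shown as inhibition above about 50% in the replicate tests, limit read from the data, passing the limit was not always enough; inconclusive = probably only some replicates passing the limit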;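 also: agonist challenge used bursicon conditioned medium at about half maximal strength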
Numbers without * were called inactive; ? = inconclusive; . = no result shown.

SMILES	TWEAK-Fn14 inh	EWS-Fli block	KKLEB cytotox	CF NFkB block	TROY NFkB inh	LGR2 antag
O=C(Nc1ccc(-c2nc3ccccc3o2)c(O)c1)c1cc(-n2cnnc2)ccc1Cl	66*	.	9	-3	38	.
O=C(CCl)N(c1ccccc1)c1ccccc1	26	40	-15	56*	9	12
Cc1cc(F)ccc1S(=O)(=O)Nc1ccccc1C(=O)Nc1ccccc1-c1nc2ccccc2[nH]1	102*	.	-59*	74*	70*	.
Cc1ccc2nc(/C(C#N)=C\c3ccc([N+](=O)[O-])o3)[nH]c2c1	99*	.	-68*	12	45	.
CCOC(=O)Nc1ccc2nc(Sc3ccc(Cl)cc3)sc2c1	9	49	5	-24	82*	9
Cn1cnc(S(=O)(=O)N[C@@H]2CC[C@@H](CC(=O)Nc3ccccc3)O[C@H]2CO)c1	.	-5	.	.	.	6
Cc1nn(-c2ccc(Cl)cc2)c(Cl)c1/C=C(\C#N)C(N)=O	8	7	-20	-8	-4	4
CCC(=O)N1[C@H](CO)[C@H](c2ccc(-c3cccnc3)cc2)[C@H]1CN(CC)C(C)=O	.	2	.	.	.	9
CCC(=O)[C@@]1(C)[C@H](C)C[C@H]2[C@@H]3CCC4=CC(=O)C=C[C@]4(C)[C@H]3[C@@H](O)C[C@@]21C	-4	-1	39	72*	19	4
CC(C)NC(=O)N[C@@H]1CC[C@@H](CCNC(=O)C2CCCC2)O[C@H]1CO	.	-8	.	.	.	12
CN=c1scc(-c2ccco2)n1/N=C/c1ccc(O)c(O)c1	3	15	-6	-6	3	-3
Cc1cccc(C2(c3cccc(C)c3)CC2C(=O)Nc2ccc([N+](=O)[O-])cc2O)c1 (stereo unspecified)	74*	.	-62*	58*	60*	36
O=C(O)c1ccccc1-c1ccc(/C=c2\sc3nc4cc(Br)cnc4n3c2=O)o1	75*	.	-1	-18	19	.
COc1ccc(NC(=O)Cn2nnc(-c3ccccc3NS(=O)(=O)c3ccccc3)n2)cc1	54*	.	-16	4	33	.
O=C(Nc1ccc(Cl)cc1)Nc1cccc2nsnc12	56*	-89	-1	44	29	-93
Cc1c(N=Cc2nc3ccccc3n2C)c(=O)n(-c2ccccc2)n1C	62*	.	1	10	64*	-16
Nc1ccccc1SCC(=O)Nc1ccc2c(c1)OCCO2	68*	-36	-2	2	58*	39
Cc1ccc(-n2ncc3c(NCCCN4CCOCC4)ncnc32)c(C)c1	-21	-6	-4	-22	8	6
CC1=C(C(=O)Nc2ccccc2)C(c2ccc(C)o2)n2ncnc2N1 (stereo unspecified)	83*	.	0	1	.	.
O=C(/C(N=Nc1cccc([N+](=O)[O-])c1)=C(/O)c1ccc(Br)cc1)C(F)(F)F	43	.	-58*	51*	31	.
Cc1ccc(S(=O)(=O)N2[C@@H](c3ccc(Cl)c(Cl)c3)C(C(=O)O)=C[C@H]2CC2CCCC2)cc1	11	7	9	27	67*	-2
C[C@@H]1CCCCO[C@@H](CN(C)Cc2ccc(C(F)(F)F)cc2)[C@H](C)CN([C@@H](C)CO)C(=O)c2cc(NC(=O)c3ccncc3)ccc2O1	.	18	.	.	.	9
O=C(OCc1nnc(-c2ccc(Cl)cc2)o1)C12CC3CC(CC(O)(C3)C1)C2	48	36	5	-21	67*	-22
Clc1ccc(-c2nnc(-c3ccccc3)o2)c(Cl)c1	63*	.	-32	-13	19	.
CC1(C(=O)NCc2cccc(Cl)c2)Cc2c(-c3ccccc3)ccnc2O1 (stereo unspecified)	-11	5	6	-4	0	23
SMILES	TWEAK-Fn14 inh	EWS-Fli block	KKLEB cytotox	CF NFkB block	TROY NFkB inh	LGR2 antag
N#CC(=C1C=C(Br)C(=NO)C=C1Cl)c1ccc(Cl)cc1	27	14	3	20	31	-13
CCCNC(=O)C[C@H]1CC[C@H]2[C@@H](COC[C@@H](O)CN2C(=O)Nc2cccc(Cl)c2)O1	.	.	.	.	.	-11
CCC[C@H](CN[C@@H](CNC)[C@H](C)CC)NCCc1cc(C(F)(F)F)cc(C(F)(F)F)c1	-72	52*	-49	13	-7	63*
C[C@H](CO)N1C[C@H](C)[C@H](CN(C)C(=O)c2cccnc2)Oc2cc(C#CC3(O)CCCC3)ccc2S1(=O)=O	.	-2	.	.	.	11
CC(=O)c1c(C)oc2ccc(N(C(C)=O)S(=O)(=O)c3ccc(Cl)c([N+](=O)[O-])c3)cc12	42	.	-9	42	88*	.
CCn1c(Oc2ccccc2)nc2c1c(=O)n(C)c(=O)n2C	33	-8	-3	33	10	14
COC(=O)[C@H]1[C@H](CO)[C@H]2Cn3c(ccc(-c4ccccc4OC)c3=O)[C@H]2N1CC1CCCC1	.	4	.	.	.	-10
COC(=O)c1c(NC(=O)Cc2ccccc2)sc2c1CCN(C(C)C)C2	-5	-7	20	-18	0	-17
O=C(Nc1nc(-c2ccc(S(=O)(=O)N3CCCC3)cc2)cs1)c1cccs1	55*	.	-2	1	53*	.
NC(=N\N=Cc1ccccc1)/C(N)=N/N=Cc1ccccc1	-28	-53	-4	-3	-42	-11
CCOC(=O)c1ccc(NC(=O)c2ccc(C)c(S(=O)(=O)N3CCOCC3)c2)cc1	96*	.	14	-11	73*	.
N#Cc1c(Cl)nsc1NC(=O)c1ccccc1	42	1	-39	52*	22	10
Cc1ccc(-c2nc(=S)c3c(n2CCN2CCOCC2)CC(C)(C)OC3)cc1	21	.	10	-4	52*	3
C[C@H]1CN([C@@H](C)CO)C(=O)Cc2cc(NS(=O)(=O)c3ccc(Cl)cc3)ccc2O[C@@H]1CN(C)S(=O)(=O)c1cn(C)cn1	.	-8	.	.	.	13
Cc1ccc(CNC(=O)C2CCC(=O)N2Cc2ccc(F)cc2)cc1 (stereo unspecified)	-18	0	11	5	5	1
O=C(CN1C(=O)c2ccccc2S1(=O)=O)c1ccccc1Cl	102*	82*	-7	12	85*	96*
c1ccc(-c2ccc(-c3nc(-c4ccccn4)no3)cc2)cc1	106*	87*	-78*	-36	89*	102*
N#Cc1ccc(-c2ccc(C3[C@H]4CNC[C@@H]3N4C(=O)Nc3ccc(F)cc3)cc2)cc1 (stereo partly specified)	.	-9	.	.	.	-13
COc1cccc2c1C(=O)c1c(O)c3c(c(O)c1C2=O)CC(O)(C(C)=O)CC3OC1CC(N(C)C)C(O)C(C)O1 (stereo unspecified)	98*	65*	-42	77*	61*	101*
Cc1ccc(S(=O)(=O)N2CCN(C(=O)CSc3nnc(C)c(=O)[nH]3)CC2)cc1	-7	.	11	-3	1	.
O=C(c1ccccc1[N+](=O)[O-])n1cnc2ccccc21	-4	6	-31	-8	-6	-26
